Assay outcomes (PubChem)
CHRM1 PAM: human CHRM1 positive allosteric modulation; CHO-K1 hM1, Fluo-8 calcium fluorescence, ACh EC20; 0% = ACh EC20, 100% = maximal ACh; activation, % at 3 µM; 0.088% of 360,000 active; in the data active = activation above about 19%, passing the limit was not always enough
M1 ag: agonists of human M1 muscarinic receptor | CHO-K1 hM1, Fluo-8 calcium fluorescence, agonist mode; 0% DMSO, 100% acetylcholine EC100 | P11229 | 0.33% of 360,000 active | activation, % at 3 µM;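 active = activation above the run's mean compound activation plus 3 SD, cut at about 16% in these data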;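 note: peak over basal fluorescence ratio within a 140 s kinetic read after compound addition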
SKN-1 inh: C. elegans SKN-1 inhibition. AID 624304. C. elegans VP596 Pgst-4::GFP/RFP ratio, acrylamide-induced, 24 h. inhibition, % at 21.8 µM. 0.49% of 360,000 active;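 active = interference check ratio from 0.5 to 1.5 plus GFP to RFP signal ratio inhibition reaching or exceeding a fixed threshold, cut at about 30% in these data, passing the limit was not always enough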
ATG4B inhibitor: blocks human ATG4B protease cleavage of LC3 substrate; ATG4B cleavage of LC3-PLA2, NBD-HPC fluorescence, 1 h; inhibition, % at 8.33 µM; AID 504462; Q9Y4P1; 0.51% of 340,000 active; in the data active = inhibition above about 40%
Target sequence (Q9Y4P1 whole entry, looked up): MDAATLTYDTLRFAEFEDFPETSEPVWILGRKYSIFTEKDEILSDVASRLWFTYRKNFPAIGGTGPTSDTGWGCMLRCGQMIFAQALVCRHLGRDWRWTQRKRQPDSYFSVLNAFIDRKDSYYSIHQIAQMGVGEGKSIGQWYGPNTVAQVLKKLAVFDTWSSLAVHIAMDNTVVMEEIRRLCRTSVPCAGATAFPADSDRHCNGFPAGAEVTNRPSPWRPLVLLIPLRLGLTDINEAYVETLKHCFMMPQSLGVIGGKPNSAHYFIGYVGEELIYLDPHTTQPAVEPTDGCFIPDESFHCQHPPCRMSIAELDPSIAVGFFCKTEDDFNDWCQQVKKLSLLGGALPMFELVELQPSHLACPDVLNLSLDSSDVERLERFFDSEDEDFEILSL
M1 antag: human CHRM1 antagonism. P11229. inhibition, % at 3 µM. CHO-K1 hM1, Fluo-8 calcium fluorescence, ACh EC80 antagonist. 1.3% of 360,000 active. AID 588852;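 active = percent inhibition above its own plate's cutoff, namely the mean of that plate's compound wells plus 3 SD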;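 note: peak over basal fluorescence ratio during 140 s after agonist addition; 0% = ACh EC80 plus DMSO and 100% = DMSO alone without agonist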
Myeloid diff MLP: compounds promoting myeloid differentiation; ER-HoxA9 myeloid progenitors, lysozyme-GFP differentiation, flow cytometry; calls only at 10 µM; 1% of 360,000 active; AID 624256;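 active = normalized GFP-positive differentiation at or above the plate's own cutoff, the solvent-only control mean plus 3 SD; inconclusive = no clear call, values can overlap the other calls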;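 note: cells exposed to compound for four days before flow analysis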
Myeloid diff CP1: compounds promoting myeloid differentiation | shares compounds with Myeloid diff MLP | 2% of 2,300 active | calls only | ER-HoxA9 myeloid progenitors, GFP/Mac1 double-positive flow;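 active = share of green or green-and-red cells above 9 and 9% in run 1 or 4 and 3% in run 2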
GFP autofluor: counter-screen for myeloid differentiation promoters: compound fluorescence; shares compounds with Myeloid diff MLP; ER-HoxA9 myeloid progenitors, no estrogen, GFP autofluorescence flow cytometry; vehicle wells 0%, positive control 100%; fluorescence response, % (concentration not given with the values); 7.4% of 2,300 active;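 active = over 5% cells positive for green fluorescent reporter, or over 2% positive for both it and APC stain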;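 note: range taken on the double positive population between DMSO and positive control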
Starred values were filed as active, the others as inactive; i = inactive; ? = inconclusive; . = not tested or not shown; + = active, no number. Hits are enriched below; roughly 3.5% of the tested compounds scored in any of these assays.

SMILES	CHRM1 PAM	M1 ag	SKN-1 inh	ATG4B inhibitor	M1 antag	Myeloid diff MLP	Myeloid diff CP1	GFP autofluor
COCCN(C(=O)CSc1n[nH]c(-c2ccccc2)n1)c1c(N)n(Cc2ccccc2)c(=O)[nH]c1=O	1.9	-1.9	-9.2	-3.8	-0.6	i	.	.
Cc1ccc(NC2CCCN(C(=O)C3CCCCC3)C2)cc1C (centres undefined)	11.3	-1.3	4.9	19.7	-15.2	?	.	.
Cc1cc2c(cc1C)-n1nnnc1C(N1CCN(c3ccccc3F)CC1)C(=O)N2 (centres undefined)	.	.	2.0	.	.	i	.	.
Nc1nccc(SCc2ccc(Cl)cc2Cl)n1	2.9	-0.2	18.6	-2.7	-4.6	i	.	.
COc1ccc(NC(=O)c2cc(C3CCCCN3C(=O)OCCF)on2)c(C)c1 (centres undefined)	4.5	-4.0	18.2	.	-10.7	i	.	.
O=C(NCCN1CCCC1)c1ccc2c(c1)N(Cc1ccc(F)cc1)C(=O)c1ccccc1S2=O (centres undefined)	4.9	-11.8	-7.9	0.4	-24.8	i	.	.
O=C(O)c1ccc(Nc2ncnc3scc(-c4ccccc4)c23)cc1	5.3	-2.8	2.8	4.3	-0.5	+	i	0.5
Cn1c(N)c(C(=O)COC(=O)c2ccco2)c(=O)n(C)c1=O	9.3	-0.4	-0.2	-7.5	-5.8	+	i	0.4
O=C(c1ccc(Cl)s1)N1CCN(C23CC4CC(CC(C4)C2)C3)CC1	-13.6	-7.6	-21.1	1.5	14.0	i	.	.
COc1ccccc1C(=O)NCCC(=O)N1CC(=O)Nc2ccccc21	3.6	-1.1	1.5	1.6	-2.7	+	i	0.3
Cc1ccc(-c2cc(-c3cccc(F)c3)n[nH]2)c(O)c1	3.0	-2.5	29.2	9.4	-29.6	i	.	.
COc1ccc(NC(=O)CN2C(=O)NC(C)(Cc3ccc(OC)c(OC)c3)C2=O)cc1 (centres undefined)	2.7	-4.4	7.2	.	-15.2	i	.	.
CCOC(=O)c1ccc(NCn2c(=O)oc3ccccc32)cc1	-6.2	-5.7	-4.8	2.2	3.6	i	i	44.5*
O=C(Nc1ccc(Cc2ccncc2)cc1)c1cc([N+](=O)[O-])ccc1N1CCOCC1	-1.0	-2.3	0.1	-6.1	-1.3	i	.	.
CC(Sc1nc2ccccc2c(=O)n1C)C(=O)Nc1ccc2c(c1)OCCO2 (centres undefined)	7.4	0.6	-11.7	1.4	-5.0	i	i	1.3
CCc1ccc(C(=O)C(C)OC(=O)Cc2n[nH]c(=O)c3ccccc23)cc1 (centres undefined)	-7.0	-0.5	-9.9	-10.4	14.2	+	i	0.0
COc1ccc(CCNC(=O)C2CCCN2C(=O)Nc2ccc(Cl)cc2)cc1OC (centres undefined)	5.3	-3.7	26.9	-8.0	-6.2	i	.	.
O=C(NC(=S)Nc1ccc(Cc2ccncc2)cc1)c1ccccc1	7.5	-3.7	12.7	29.9	-1.9	+	i	5.4*
Cc1ccc(-c2nc(C=Nc3ccc(O)cc3)c(O)o2)cc1	7.2	-4.4	-5.7	-11.1	-2.3	i	i	0.0
C=CCNC(=S)N1N=C(c2ccco2)CC1c1ccco1 (centres undefined)	-0.6	-5.2	-4.0	8.1	1.0	i	i	0.0
Cn1c(CCN2CCCCC2)nc2cc(NC(=O)Nc3ccccc3)ccc21	0.2	-3.5	4.9	8.2	10.6	i	.	.
Cc1c(NC(=O)C(C)Sc2nc3ccccc3c(=O)n2CCO)c(=O)n(-c2ccccc2)n1C (centres undefined)	7.8	-5.5	-12.1	-0.1	-1.5	i	i	0.0
O=C(O)CCCCCN1C(=O)/C(=C\c2ccncc2)SC1=S	6.3	-1.1	10.5	6.1	-6.2	+	i	0.0
CCN1CCN(CCCNC(=O)CS(=O)(=O)Cc2nc(-c3cccc(OC)c3)oc2C)CC1	-4.8	-2.9	5.3	1.6	18.3	i	i	0.6
CC(Sc1nnnn1C)C(=O)Nc1ccc2c(c1)OCCO2 (centres undefined)	-0.1	-10.5	12.4	2.1	-4.4	i	.	.
SMILES	CHRM1 PAM	M1 ag	SKN-1 inh	ATG4B inhibitor	M1 antag	Myeloid diff MLP	Myeloid diff CP1	GFP autofluor
CCOC(=O)C1(CCOc2ccccc2)CCN(Cc2cccc(OC)c2)CC1	-18.6	-5.9	-1.4	2.2	16.5	+	i	0.0
O=S(=O)(Nc1ccc2c3c(cccc13)CC2)c1ccc(F)cc1	-0.9	-4.0	16.0	23.5	-14.7	i	.	.
CCOC(=O)C1CCN(C(=O)COC(=O)/C=C/c2ccc([N+](=O)[O-])cc2)CC1	4.4	4.7	9.0	6.1	-10.1	i	i	2.2
c1ccc(-c2nc(-c3nccc4ccccc34)oc2-c2ccccc2)cc1	3.8	-0.8	19.1	-11.3	-2.8	i	.	.
COC(=O)C1CC2=C(CCCC2=O)NC1=O (centres undefined)	-0.2	-2.4	-9.9	-0.8	0.9	i	i	0.0
CC(C)OC(=O)c1cc2ccccc2[nH]1	1.2	-4.0	-1.5	4.1	-0.9	i	.	.
COc1cc(/C=C2/SC(=S)N(Cc3ccccc3)C2=O)ccc1OCC(=O)O	15.1	1.0	-4.1	28.1	-10.3	i	.	.
Cc1ccc(CONC(=O)c2ccc(Cl)cc2)cc1	6.4	-2.4	17.7	-4.8	-7.4	i	.	.
Cc1ccc(O)c(NC(=O)CCC2CCCCC2)c1	-0.3	-4.4	-6.2	0.5	-1.9	i	i	0.4
O=C1CCC/C(=N/NC(=O)c2sc3ccccc3c2Cl)C1	0.8	5.0	-0.4	-15.8	1.3	i	i	0.0
Cc1ccc(CN2CCN(/N=C/c3ccc(Cl)c([N+](=O)[O-])c3)CC2)cc1	-6.5	-14.5	9.6	-5.6	0.9	i	.	.
O=C(Nc1ccccc1N1CCOCC1)c1ccc([N+](=O)[O-])o1	1.0	0.5	0.9	2.9	-15.0	i	i	0.0
NNC(=O)c1ccc(COc2ccc3c(c2)CCC3)o1	4.7	-1.3	-8.9	0.4	-6.2	i	.	.
COc1ccc(NC(=O)CSc2nnnn2C2CCCCC2)cc1	12.6	-2.1	5.2	-3.6	-8.1	i	.	.
COCC(=O)Nc1c(C(=O)Nc2cccc(OC)c2)oc2ccccc12	5.4	-2.0	-4.5	-16.5	-19.4	i	i	0.0
COc1ccc(/C=N/NC2=NS(=O)(=O)c3ccccc32)cc1OC(C)=O	5.7	-2.8	-6.4	0.9	-9.8	i	i	0.0
